Five compounds from PubChem BioAssay can be followed below.

A short description of test [1]: yeast TOR pathway RPL19A-GFP modulators, primary screen, cell-based, S. cerevisiae, multiplex flow cytometry (AID 1862; in the data active = percent of DMSO control GFP below about 86%;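 also: lower values mimic rapamycin by blocking the RPL19A rise seen in DMSO cells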). The conditions noted are these: S. cerevisiae RPL19A-GFP strain, flow cytometry fluorescence, 3 h; at 10 µM; stronger effect = lower value.
Test [2] can be described thus: modulators of MEP2-GFP levels in yeast, primary screen, S. cerevisiae, multiplex flow cytometry (AID 1867;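 active = GFP response, as percent of the DMSO control, above the screen-wide mean plus 3 SD, about 139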;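 also: median GFP channel fluorescence of barcode-gated MEP2-GFP cells measured by flow cytometry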). The conditions noted are these: S. cerevisiae MEP2-GFP strain, 3 h, at 10 µM, stronger effect = higher value, 100% means same as DMSO wells. (In flow cytometry, cells or beads pass a laser one at a time.)
Test [3] is described as follows: modulators of CIT2-GFP expression in yeast, primary screen, S. cerevisiae, GFP fusion, multiplex flow cytometry (AID 1870;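 active = percent response above a set limit, the screen-wide mean plus 3 SD, cut at about 130% in these data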;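 also: barcoded CIT2-GFP strain pooled with four other GFP strains with rapamycin as positive control; median GFP fluorescence per well over plate mean of DMSO wells so 100% = DMSO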). The following applies: 3 h, at 10 µM, stronger effect = higher value.
Test [4] is described as follows: modulators of LAP4-GFP expression in yeast, primary screen, S. cerevisiae, multiplex flow cytometry (AID 1873;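 active = GFP signal, as percent of the solvent control, above the screen mean plus 3 SD, about 149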). The conditions noted are these: 3 h, at 10 µM, stronger effect = higher value.
A short description of test [5]: modulators of AGP1-GFP expression in yeast TOR pathway, primary screen, cell-based, multiplex flow cytometry, S. cerevisiae (AID 1887;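 active = GFP signal above the screen-wide mean plus 3 SD, that is over about 124.5% of the solvent control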;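 also: AGP1-GFP fusion strain of S. cerevisiae within a five-strain barcoded multiplex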). The following applies: 3 h, at 10 µM, stronger effect = higher value.
Test [6] in a line: inhibitors of CD8+ T cell-vesicle binding, pilot screen, LFA-1/ICAM-1 modulator project, MLPCN validation set, flow cytometry (AID 2523).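 As to vesicle binding response: mean PE anti-B7-1 fluorescence of CD8+ cells relative to row control; 100% = QL9-loaded vesicles with DMSO vehicle in the same plate row.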 The conditions noted are these: 2C mouse CD8+ T cells, at 7 µM, stronger effect = lower value; double positive events: measured here: CD8+/vesicle+ event percentage.
In test [7] the target is Integrin beta-1 (Homo sapiens) + Integrin alpha-4 (Homo sapiens) (UniProt P13612+P05556). Briefly: inhibition of HUTS-21 binding to VLA-4, pilot screen, VLA-4 allosteric modulator project, U937 cells, HUTS-21 mAb, flow cytometry, validation set (AID 2674;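 active = inhibition above 50%, about 3 SD of the validation set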;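 also: antibody binding induced by the VLA-4 ligand LDV present at three times its Kd; 0% = LDV ligand with antibody and no compound and 100% = antibody without LDV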). The following applies: HUTS-21 LIBS mAb binding, at 6.7 µM, stronger effect = higher value, binding induced by LDV ligand.
A short description of test [8]: superoxide lowering in aged yeast cells, pilot screen, validation compound set (AID 2706;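 active = superoxide response below 65% of plate, a cut near 3 SD across the whole screen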;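 also: yeast exposed to compound for one week at 30 degrees C before staining; 100% = mean of all compound wells on the same plate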). The following applies: S. cerevisiae aging, superoxide DHE fluorescence; at 10 µM; stronger effect = lower value.
The target in test [9] is Beta-adrenergic receptor kinase 1 (Homo sapiens) (UniProt P25098). Briefly: GRK2 binders displacing RNA aptamer, biochemical, validation, human GRK2, bead flow cytometry (AID 488806;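 active = aptamer binding inhibition above 30%, about 3 SD of noise from non-fluorescent compounds; inactive = inhibition at or below 30%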). The following applies: bead-bound GRK2, FAM-aptamer displacement, at 10 µM, stronger effect = higher value.
The target of test [10] is Beta-2 adrenergic receptor (Homo sapiens) (UniProt P07550). Description: beta2AR agonists driving receptor internalization, pilot screen, cell-based, FAP fluorogen, flow cytometry, validation set (AID 504459;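 active = percent response above 42, roughly 3 SD of non-fluorescent test compounds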;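 also: agonist-driven loss of surface beta2AR via internalization measured by FAP dye flow cytometry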). The conditions noted are these: Am2.2-beta2AR cells, FAP surface receptor flow cytometry; at 10 µM; stronger effect = higher value.
Test [11] concerns the target AP-2 complex subunit beta (Homo sapiens) (UniProt P63010). Description: inhibitors of arrestin peptide binding to AP2, pilot screen, biochemical, validation set, GST-AP2 beads, flow cytometry (AID 504541;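 active = inhibition above 54%, about 3 SD of non-fluorescent compounds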;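 also: AP2 carries R879A mutation and is captured from E. coli lysate; bead-bound FITC arrestin peptide fluorescence measuring arrestin peptide binding to AP2; 0% = DMSO wells and 100% = excess unlabeled arrestin peptide control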). The conditions noted are these: FITC arrestin peptide, at 10 µM, stronger effect = higher value, AP2 beta2 appendage fragment, R879A mutant.
The nature of test [12]: yeast V-ATPase proton transport modulators, S. cerevisiae, pHLuorin, HTS validation (AID 504600; in the data active = response above about 15%;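 also: plate controls were DMSO for no effect and reference compound for full effect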). The conditions noted are these: S. cerevisiae pHLuorin cytosolic pH, at 10 µM, stronger effect = higher value.
The test system of test [13] is anti-desmoglein-3 scFv antibody binding to human DSG3. Description: inhibitors of anti-DSG3 scFv binding to DSG3, pilot screen, biochemical, validation compound set, bead-based, flow cytometry (AID 588368;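 active = binding below the plate cutoff, the plate median minus 3 SD, with a reading above zero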;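 also: signal is the median channel fluorescence of bead-bound GFP antibody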). The conditions noted are these: Protein G beads, DSG3-Fc, scFv-GFP binding, at 10 µM, stronger effect = lower value.
Test [14] in a line: inhibitors of fungal efflux pumps CDR1, CDR2, MDR1, pilot screen, validation compound set, multiplex, phenotypic (AID 588506;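 active = efflux inhibition above 0.42, the validation set average plus 4 SD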;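 also: Nile Red retained in cells so higher fluorescence means more efflux inhibition; 0 = negative control wells and 1 = enniatin B 25 µM full block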). The conditions noted are these: S. cerevisiae pump-expressing triplex, Nile Red efflux flow cytometry; at 10 µM; stronger effect = higher value; the pumps come from Candida albicans.
For test [15], the target named is ATP-binding cassette sub-family B member 6 (Homo sapiens) (UniProt Q9NP58). Briefly: ABCB6 transporter inhibitors, pilot screen, K562-ABCB6 cells, flow cytometry, validation set (AID 588550;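 active = inhibition above the screen-wide mean plus 3 SD, about 51%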;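 also: 0% = DMSO wells and 100% = benzethonium chloride 70 µM positive control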). The following applies: K562-ABCB6 porphyrin accumulation, 1 h, at 10 µM, stronger effect = higher value.
Test [16] can be described thus: promoters of myeloid differentiation in arrested cells, primary screen, cell-based, GFP/MAC1 double positive, flow cytometry, validation set (AID 588685;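 active = differentiation response of at least 50%, scaled between solvent and reference control, from cells with both markers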;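 also: compound exposure lasts four days before antibody staining and flow analysis; 0% = DMSO wells and 100% = 5 µM fulvestrant positive control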). The following applies: ER-HoxA9 marrow cells, stronger effect = higher value, normalized: vehicle 0, fulvestrant 100.

In general, inhibition refers to the relative decrease from the control value, in per cent.

SMILES strings stand for the structures. Records with an inconclusive call do not appear. The source made the active and inactive calls.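 The calls were made as follows, unless noted: active = response below a set limit, under 55% cells CD8-positive and vesicle-bound, and CD8 cells' 90th-percentile brightness under 279; inactive = the rest.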

Chain of Beta-adrenergic receptor kinase 1 (Homo sapiens) (P25098 whole entry, looked up): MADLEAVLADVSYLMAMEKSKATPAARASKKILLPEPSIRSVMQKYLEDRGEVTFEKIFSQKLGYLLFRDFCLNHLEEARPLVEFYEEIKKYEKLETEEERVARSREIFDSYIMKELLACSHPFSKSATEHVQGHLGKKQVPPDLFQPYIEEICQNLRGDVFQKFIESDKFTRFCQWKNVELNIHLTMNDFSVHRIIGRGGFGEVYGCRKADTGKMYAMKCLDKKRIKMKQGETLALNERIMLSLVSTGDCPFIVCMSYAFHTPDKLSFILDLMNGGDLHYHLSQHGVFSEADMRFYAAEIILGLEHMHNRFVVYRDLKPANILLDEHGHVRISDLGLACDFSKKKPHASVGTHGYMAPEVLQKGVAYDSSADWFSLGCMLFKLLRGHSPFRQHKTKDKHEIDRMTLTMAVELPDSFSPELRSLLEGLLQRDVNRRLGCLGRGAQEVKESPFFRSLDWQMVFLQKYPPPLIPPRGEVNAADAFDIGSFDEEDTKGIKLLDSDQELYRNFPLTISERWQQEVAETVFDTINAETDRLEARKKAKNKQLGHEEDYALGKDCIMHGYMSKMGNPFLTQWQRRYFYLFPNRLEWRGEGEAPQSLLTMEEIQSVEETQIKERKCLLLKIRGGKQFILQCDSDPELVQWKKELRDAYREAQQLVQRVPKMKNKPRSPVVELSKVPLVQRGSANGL
Chain of AP-2 complex subunit beta (Homo sapiens) (P63010 whole entry, looked up, the tested form may be a part, one chain of several): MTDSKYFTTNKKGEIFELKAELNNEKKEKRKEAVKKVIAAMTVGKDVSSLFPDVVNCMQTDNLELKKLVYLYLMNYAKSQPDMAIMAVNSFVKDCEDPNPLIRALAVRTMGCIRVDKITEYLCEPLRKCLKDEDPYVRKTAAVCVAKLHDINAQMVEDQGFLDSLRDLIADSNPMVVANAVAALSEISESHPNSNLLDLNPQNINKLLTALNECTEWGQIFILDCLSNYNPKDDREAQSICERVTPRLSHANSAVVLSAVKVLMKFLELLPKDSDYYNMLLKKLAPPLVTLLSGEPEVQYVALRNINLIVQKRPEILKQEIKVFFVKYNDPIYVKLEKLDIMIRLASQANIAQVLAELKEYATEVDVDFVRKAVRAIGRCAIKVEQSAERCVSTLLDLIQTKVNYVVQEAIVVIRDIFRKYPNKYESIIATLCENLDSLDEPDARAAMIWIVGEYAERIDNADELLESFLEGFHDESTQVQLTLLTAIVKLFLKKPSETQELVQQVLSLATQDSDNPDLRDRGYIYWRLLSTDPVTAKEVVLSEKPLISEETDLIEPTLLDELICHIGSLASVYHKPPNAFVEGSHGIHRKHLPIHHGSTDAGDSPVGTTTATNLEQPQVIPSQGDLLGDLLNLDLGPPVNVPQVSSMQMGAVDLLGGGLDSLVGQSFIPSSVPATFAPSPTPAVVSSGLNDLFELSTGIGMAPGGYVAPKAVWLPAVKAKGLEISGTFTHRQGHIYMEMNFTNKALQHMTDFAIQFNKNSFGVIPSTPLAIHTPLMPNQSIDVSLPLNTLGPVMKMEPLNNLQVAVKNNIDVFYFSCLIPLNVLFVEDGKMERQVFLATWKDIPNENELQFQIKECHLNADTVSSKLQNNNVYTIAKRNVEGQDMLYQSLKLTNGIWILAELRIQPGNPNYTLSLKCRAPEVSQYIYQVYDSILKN
Chain of ATP-binding cassette sub-family B member 6 (Homo sapiens) (Q9NP58 whole entry, looked up): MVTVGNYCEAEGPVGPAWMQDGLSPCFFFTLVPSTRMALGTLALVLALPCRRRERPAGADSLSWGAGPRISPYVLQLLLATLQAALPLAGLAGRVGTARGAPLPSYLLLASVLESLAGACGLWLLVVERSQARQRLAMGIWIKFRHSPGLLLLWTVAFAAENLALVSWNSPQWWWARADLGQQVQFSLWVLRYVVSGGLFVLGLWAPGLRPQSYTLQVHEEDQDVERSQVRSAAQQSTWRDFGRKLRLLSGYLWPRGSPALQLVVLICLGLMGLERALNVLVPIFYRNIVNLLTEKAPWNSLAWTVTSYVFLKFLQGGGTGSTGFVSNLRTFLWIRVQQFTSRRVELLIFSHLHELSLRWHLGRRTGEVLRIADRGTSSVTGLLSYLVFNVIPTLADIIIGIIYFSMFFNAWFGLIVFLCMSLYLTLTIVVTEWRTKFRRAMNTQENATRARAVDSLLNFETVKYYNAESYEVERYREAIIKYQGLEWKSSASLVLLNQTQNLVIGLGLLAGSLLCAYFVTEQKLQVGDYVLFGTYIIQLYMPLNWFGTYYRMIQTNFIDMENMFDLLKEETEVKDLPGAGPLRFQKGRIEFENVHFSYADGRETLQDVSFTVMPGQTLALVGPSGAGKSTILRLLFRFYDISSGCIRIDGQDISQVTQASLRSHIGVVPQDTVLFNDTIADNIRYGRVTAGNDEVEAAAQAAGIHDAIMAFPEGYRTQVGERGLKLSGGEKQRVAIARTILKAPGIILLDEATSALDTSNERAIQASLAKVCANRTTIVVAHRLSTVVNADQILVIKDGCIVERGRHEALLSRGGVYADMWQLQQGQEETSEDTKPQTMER
Chain of Beta-2 adrenergic receptor (Homo sapiens) (P07550 whole entry, looked up): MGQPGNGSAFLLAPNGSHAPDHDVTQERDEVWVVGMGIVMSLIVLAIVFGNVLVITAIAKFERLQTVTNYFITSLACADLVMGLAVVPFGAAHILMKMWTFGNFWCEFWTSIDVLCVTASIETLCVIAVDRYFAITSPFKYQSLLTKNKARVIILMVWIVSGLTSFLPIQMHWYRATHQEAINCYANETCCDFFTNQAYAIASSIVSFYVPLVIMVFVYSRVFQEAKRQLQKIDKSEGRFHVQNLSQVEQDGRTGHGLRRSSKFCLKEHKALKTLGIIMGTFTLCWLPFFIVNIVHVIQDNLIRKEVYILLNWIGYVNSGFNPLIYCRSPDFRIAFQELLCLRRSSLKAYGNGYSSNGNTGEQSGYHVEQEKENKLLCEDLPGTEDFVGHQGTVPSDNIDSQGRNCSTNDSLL
Chain of Integrin beta-1 (Homo sapiens) + Integrin alpha-4 (Homo sapiens) (P05556 whole entry, looked up): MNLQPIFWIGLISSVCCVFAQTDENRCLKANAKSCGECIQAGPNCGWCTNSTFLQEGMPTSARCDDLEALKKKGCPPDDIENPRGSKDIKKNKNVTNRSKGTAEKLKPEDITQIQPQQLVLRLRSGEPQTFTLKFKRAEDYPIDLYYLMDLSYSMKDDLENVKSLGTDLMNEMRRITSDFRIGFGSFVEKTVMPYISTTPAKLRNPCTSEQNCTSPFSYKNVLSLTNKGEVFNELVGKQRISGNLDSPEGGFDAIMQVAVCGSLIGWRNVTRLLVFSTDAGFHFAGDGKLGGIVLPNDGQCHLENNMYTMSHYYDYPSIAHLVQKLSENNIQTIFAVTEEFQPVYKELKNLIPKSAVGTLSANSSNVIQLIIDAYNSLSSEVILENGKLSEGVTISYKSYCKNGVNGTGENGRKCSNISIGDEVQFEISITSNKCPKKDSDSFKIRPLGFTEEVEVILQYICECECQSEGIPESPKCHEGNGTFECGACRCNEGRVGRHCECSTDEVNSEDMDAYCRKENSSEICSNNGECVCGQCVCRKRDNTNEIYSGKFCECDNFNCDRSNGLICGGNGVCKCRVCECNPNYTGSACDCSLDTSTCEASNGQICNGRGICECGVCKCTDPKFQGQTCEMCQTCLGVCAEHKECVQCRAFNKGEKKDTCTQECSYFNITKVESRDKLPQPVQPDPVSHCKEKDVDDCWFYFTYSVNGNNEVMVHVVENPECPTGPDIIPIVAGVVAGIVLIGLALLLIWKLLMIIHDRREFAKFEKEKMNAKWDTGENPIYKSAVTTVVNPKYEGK
Chain of Integrin beta-1 (Homo sapiens) + Integrin alpha-4 (Homo sapiens) (P13612 whole entry, looked up): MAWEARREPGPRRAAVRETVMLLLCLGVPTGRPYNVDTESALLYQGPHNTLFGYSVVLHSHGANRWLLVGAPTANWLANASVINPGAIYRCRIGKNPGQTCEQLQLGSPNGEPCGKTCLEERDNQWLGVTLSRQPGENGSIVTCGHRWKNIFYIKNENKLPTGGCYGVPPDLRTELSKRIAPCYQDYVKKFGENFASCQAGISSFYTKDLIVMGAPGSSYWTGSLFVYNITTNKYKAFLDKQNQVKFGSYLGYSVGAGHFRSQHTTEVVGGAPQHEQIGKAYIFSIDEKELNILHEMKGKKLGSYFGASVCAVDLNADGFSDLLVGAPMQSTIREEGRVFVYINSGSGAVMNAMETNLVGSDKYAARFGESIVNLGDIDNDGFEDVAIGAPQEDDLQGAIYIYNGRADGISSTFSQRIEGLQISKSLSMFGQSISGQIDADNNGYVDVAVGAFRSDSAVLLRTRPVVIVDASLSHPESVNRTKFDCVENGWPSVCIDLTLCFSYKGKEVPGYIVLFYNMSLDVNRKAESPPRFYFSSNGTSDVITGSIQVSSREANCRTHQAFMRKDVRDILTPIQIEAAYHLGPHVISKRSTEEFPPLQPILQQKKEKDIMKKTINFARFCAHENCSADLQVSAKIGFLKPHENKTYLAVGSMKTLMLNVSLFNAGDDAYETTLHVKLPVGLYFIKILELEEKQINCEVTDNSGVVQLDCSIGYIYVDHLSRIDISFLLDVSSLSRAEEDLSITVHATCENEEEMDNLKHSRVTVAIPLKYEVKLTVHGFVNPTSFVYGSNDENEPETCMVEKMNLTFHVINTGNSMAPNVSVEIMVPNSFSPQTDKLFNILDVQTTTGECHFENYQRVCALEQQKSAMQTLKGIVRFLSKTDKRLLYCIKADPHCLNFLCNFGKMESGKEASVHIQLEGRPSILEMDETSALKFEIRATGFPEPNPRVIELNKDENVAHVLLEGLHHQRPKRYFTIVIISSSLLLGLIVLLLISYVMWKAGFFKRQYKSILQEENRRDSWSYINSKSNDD

`COc1ccccc1C(O)c1nccn1C` (stereo not given): the percent of DMSO control GFP in test [1] is 92% (inactive). The GFP response vs DMSO is 127% (inactive) in [2] and 79.8% (inactive) in test [4]. The percent response of DMSO control in [3] was 106% (inactive). Besides, in [5], the GFP response, % of DMSO was 93.1% (inactive). The double positive events in [6] is 76.2%. Moreover, the vesicle binding response in test [6] was 282% (inactive). In addition, the inhibition in test [7] is 17.1% (inactive); in [11], 0.35% (inactive); in test [15], 11% (inactive). For the same compound, in test [8], the superoxide response (% of plate) was 81.3% (inactive). Further, in test [9], the aptamer binding inhibition was 4% (inactive). Besides, the response is -3.43% (inactive) in [10] and 24.9% (active) in [12]. Also, the binding (% of control) in test [13] was 104% (inactive). In test [14], the efflux inhibition (fraction of control) was -0.35 (inactive). In test [16], the differentiation response was -7.37% (inactive).

On to `CCOCC(=O)Nc1nc2ccccc2s1`, for which the percent of DMSO control GFP in test [1] was 92.4% (inactive). Also, the results for the GFP response vs DMSO in [2] and in [4] were 125% (inactive) and 80.9% (inactive), respectively. Also, the percent response of DMSO control in test [3] is 101% (inactive). The GFP response, % of DMSO in test [5] is 94.2% (inactive). Besides, the double positive events in test [6] was 65.7%. In addition, the vesicle binding response in test [6] is 149% (inactive). In addition, the inhibition in [7] is 2.58% (inactive); in [11], -1.47% (inactive); in test [15] it was 12% (inactive). Also, the superoxide response (% of plate) in [8] is 95.4% (inactive). In [9], the aptamer binding inhibition is 6% (inactive). In addition, the response is -8.15% (inactive) in [10] and 3.42% (inactive) in [12]. The binding (% of control) in test [13] was 105% (inactive). The efflux inhibition (fraction of control) in [14] is 0.23 (inactive). The differentiation response in test [16] is -0.82% (inactive).

As for `CCOC(=O)c1ncn2c1CN(C)C(=O)c1cc(F)ccc1-2`, the percent of DMSO control GFP in test [1] was 101% (inactive). Moreover, the GFP response vs DMSO in [2] is 96.6% (inactive); in test [4], 107% (inactive). The percent response of DMSO control in [3] was 96.5% (inactive). For the same compound, the GFP response, % of DMSO in test [5] is 105% (inactive). The compound also came in with a double positive events in test [6] of 58.4%. In addition, the vesicle binding response in test [6] was 200% (inactive). Besides, the inhibition was 8.29% (inactive) in test [7], -0.66% (inactive) in test [11] and 0% (inactive) in test [15]. In addition, the superoxide response (% of plate) in test [8] was 115% (inactive). Besides, the aptamer binding inhibition in test [9] is 1% (inactive). Besides, the response in test [10] was 3.78% (inactive); in test [12] it was 2.2% (inactive). The binding (% of control) in [13] is 97.7% (inactive). The efflux inhibition (fraction of control) in test [14] was -0.025 (inactive). Besides, in test [16], the differentiation response was 7.13% (inactive).

On to `Cc1ccccc1NC(=O)C1(C)Cc2ccccc2C(=O)O1` (stereo not given), for which the percent of DMSO control GFP in [1] was 100% (inactive). Also, the figures for the GFP response vs DMSO in test [2] and in [4] were 103% (inactive) and 131% (inactive), respectively. The percent response of DMSO control in [3] is 92.9% (inactive). The GFP response, % of DMSO in test [5] was 101% (inactive). For the same compound, in [6], the double positive events worked out at 61.4%. Besides, the vesicle binding response in test [6] was 161% (inactive). The inhibition in test [7] was 10.5% (inactive); in test [11], 29.5% (inactive); in [15], -4% (inactive). The superoxide response (% of plate) in test [8] is 96.3% (inactive). Besides, the aptamer binding inhibition in test [9] was 1% (inactive). Besides, the response was -11% (inactive) in test [10] and -1.4% (inactive) in test [12]. Further, the binding (% of control) in test [13] was 101% (inactive). In addition, in test [14], the efflux inhibition (fraction of control) was -0.28 (inactive). In test [16], the differentiation response was 18.4% (inactive).

In the case of `COc1ccc2oc(C)c(C(N)=O)c2c1`, the percent of DMSO control GFP in test [1] was 99.5% (inactive). Further, the GFP response vs DMSO in test [2] was 109% (inactive); in [4], 118% (inactive). Also, the percent response of DMSO control in test [3] was 91% (inactive). The GFP response, % of DMSO in test [5] is 102% (inactive). The double positive events in test [6] is 61.6%. The vesicle binding response in [6] was 132% (inactive). The values for the inhibition in test [7], in test [11] and in test [15] were 6.4% (inactive), 7.21% (inactive) and -9% (inactive), respectively. Moreover, the superoxide response (% of plate) in test [8] is 96% (inactive). Moreover, the aptamer binding inhibition in test [9] was 4% (inactive). For the same compound, the figures for the response in test [10] and in [12] were -0.3% (inactive) and -6.34% (inactive), respectively. Moreover, the binding (% of control) in test [13] is 100% (inactive). Besides, the efflux inhibition (fraction of control) in test [14] was -0.21 (inactive). For the same compound, the differentiation response in test [16] was -8.8% (inactive).
